ADAM10 inh = human ADAM10 inhibitors, primary screen, biochemical, QFRET, HTS | AID 720582, 2013 | inhibition, % at 7 µM | hit rate 0.62% among 370,000 | recombinant ADAM10, EDANS/DABCYL FRET peptide cleavage, 3 h;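 active = inhibition above a per-campaign cutoff equal to the mean of compounds falling between control-based bounds plus 3 SD, cut at about 20% in these data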;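 also: 0% = DMSO wells while the 100% control is not disclosed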
PLCg1 inh = PLC-gamma1 enzyme inhibitors, primary screen, biochemical, fluorescence, purified enzyme. 1-phosphatidylinositol 4,5-bisphosphate phosphodiesterase gamma-1 (Homo sapiens), P19174. fluorogenic substrate. inhibition, % at 12.2 µM. hit rate 0.84% among 370,000. AID 720700, 2013; in the data active = inhibition above about 9.5%
HGIII-sPLA2 inh = human group III sPLA2 inhibitors, primary screen, biochemical, QFRET, BODIPY PC-A2 liposome substrate; hit rate 0.56% among 370,000; inhibition, % at 12.2 µM; QFRET BODIPY PC-A2 liposome hydrolysis, fluorescence; Group 3 secretory phospholipase A2 (Homo sapiens), Q9NZ20;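 active = inhibition above mean plus 3 SD of compounds lying within the high and low control bounds, cut at about 19% in these data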;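 also: 0% = median of test compound wells and 100% = no enzyme DMSO wells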
proKLK7 act = proKLK7 zymogen activators, primary screen, biochemical, fluorescence intensity; Kallikrein-7 (Homo sapiens), P49862; purified proKLK7, EDANS-DABCYL substrate fluorescence; 100% is mature enzyme control, 0% vehicle; activation, % at 7 µM; hit rate 0.9% among 370,000;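 active = activation above the mean of all tested compounds plus 3 SD, computed per campaign excluding outliers beyond control limits, cut at about 13% in these data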
PLCb3 inh = human PLC-beta3 inhibitors, primary screen, biochemical, fluorescence | 1-phosphatidylinositol 4,5-bisphosphate phosphodiesterase beta-3 (Homo sapiens), Q01970 | Purified PLC-beta3, fluorogenic substrate | inhibition, % at 12.2 µM | hit rate 0.18% among 370,000; in the data active = inhibition above about 11%;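 also: 0% = median of compound wells on plate and 100% = full blocker control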
ADAM17 inh = ADAM17 inhibitors, primary screen, biochemical, QFRET; AID 720648, 2013; inhibition, % at 6.95 µM; Disintegrin and metalloproteinase domain-containing protein 17 (Homo sapiens), P78536; recombinant ADAM17, EDANS/DABCYL FRET peptide cleavage; hit rate 0.83% among 370,000;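 active = inhibition above the mean of compounds lying between control limits plus 3 SD, set per campaign, cut at about 8.5% in these data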;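 also: 0% = DMSO-only wells as the low control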
Target sequence (P78536 215-824 limits assumed): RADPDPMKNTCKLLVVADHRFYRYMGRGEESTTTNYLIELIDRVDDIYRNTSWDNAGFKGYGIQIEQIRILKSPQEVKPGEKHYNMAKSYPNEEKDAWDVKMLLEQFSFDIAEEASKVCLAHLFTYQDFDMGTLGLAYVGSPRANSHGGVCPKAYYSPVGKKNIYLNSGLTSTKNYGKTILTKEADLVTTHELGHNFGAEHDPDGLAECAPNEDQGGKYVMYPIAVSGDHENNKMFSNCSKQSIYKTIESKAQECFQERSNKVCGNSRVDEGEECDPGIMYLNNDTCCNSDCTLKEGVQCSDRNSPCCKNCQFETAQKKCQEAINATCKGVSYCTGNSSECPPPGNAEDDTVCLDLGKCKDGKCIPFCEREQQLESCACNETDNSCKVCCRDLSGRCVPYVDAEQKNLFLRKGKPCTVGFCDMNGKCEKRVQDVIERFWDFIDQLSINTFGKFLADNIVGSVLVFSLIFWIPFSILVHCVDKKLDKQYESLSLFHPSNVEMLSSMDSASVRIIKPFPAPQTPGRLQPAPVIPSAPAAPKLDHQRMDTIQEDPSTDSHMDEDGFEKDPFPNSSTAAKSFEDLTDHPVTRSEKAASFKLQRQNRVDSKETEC
ADAM10 confirm = human ADAM10 inhibitors, confirmation, biochemical, QFRET, triplicate; shares compounds with ADAM10 inh; ADAM10 QFRET peptide cleavage, EDANS fluorescence; inhibition, % at 6.95 µM; hit rate 1% among 2,100;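 active = inhibition above about 20% chosen separately for each screening run, limit read from the data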;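 also: 0% = DMSO wells and 100% = marimastat wells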
ADAM17 counter = ADAM17 inhibitors, counter-screen for ADAM10 exosite inhibitor project, biochemical, QFRET, high throughput; shares compounds with ADAM10 inh; ADAM17 QFRET peptide cleavage, EDANS fluorescence; inhibition, % at 6.95 µM; hit rate 0.5% among 2,100;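 active = mean triplicate inhibition above the solvent-only control wells' mean plus 3 SD, cut at about 12% in these data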;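 also: 0% = DMSO wells and 100% = marimastat wells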
An asterisk follows results filed as active; · = no result given. An excerpt weighted towards active compounds, which were near 3.4% of everything screened.

SMILES	ADAM10 inh	PLCg1 inh	HGIII-sPLA2 inh	proKLK7 act	PLCb3 inh	ADAM17 inh	ADAM10 confirm	ADAM17 counter
C#CC1(O)CCCC2C3CCC4CC(OC(C)=O)CCC4(C)C3C(=O)CC21C (stereo not given)	24*	2	-21	0	2	2	2	0
CN(Cc1ccccc1)C(=O)c1[nH]cnc1C(=O)N[C@@H](Cc1ccccc1)C(=O)OC(C)(C)C	23*	4	-18	0	3	8	0	1
COc1cccc(N2CCN(C(=O)CSc3nc4ncccc4[nH]3)CC2)c1	-1	0	2	0	3	1	·	·
COc1ccc2c(c1)-c1c(ssc1=S)C(C)(C)N2C(=O)CSC1=NCCS1	16	5	16	0	0	5	·	·
CCSc1nc2c(c(=O)[nH]c(=O)n2C)n1C/C=C(/C)Cl	20*	5	2	0	4	3	1	0
O=C(NCCCN1CCN(c2ccc(F)cc2)CC1)Nc1ccccc1	-4	2	-1	0	1	1	·	·
C[C@H](CCC(=O)OCc1cn(CC(=O)c2ccc(O)cc2)nn1)C1CC[C@H]2[C@@H]3CC[C@@H]4C[C@H](O)CC[C@]4(C)[C@H]3C[C@H](O)[C@]12C (stereo not given in full)	30*	2	-81	1	4	7	8	1
CC(=O)c1cc(-c2ccccc2)n(CC(=O)NCc2ccc(Cl)cc2)c1C	-8	-3	-2	0	2	1	·	·
OC(c1ccc(Cl)c(Cl)c1)c1ncc(-c2ccccc2C(F)(F)F)[nH]1 (stereo not given)	22*	7	4	0	2	10*	2	1
COC(C(=O)Nc1ccc(S(=O)(=O)Nc2cccc3ccccc23)cc1)c1ccccc1 (stereo not given)	21*	-3	-48	0	-1	8	5	2
COC(=O)C1CN(Cc2ccccc2)CCS(=O)(=O)N1Cc1cn(Cc2ccc(C)cc2)nn1 (stereo not given)	3	1	-7	0	3	1	·	·
O=S1(=O)c2ccccc2-c2c(nnn2Cc2ccccc2)CN1C1CC1	3	1	1	0	1	0	·	·
COc1cc(C)ccc1C(=O)N1CCC(Oc2cccnc2)CC1	-2	1	11	0	-2	-5	·	·
CCN(CC)c1ccc(C=Nn2c(-c3ccc(F)cc3)n[nH]c2=S)c(O)c1	-6	-31	-8	7	-52	2	·	·
COC(=O)C1CN(Cc2ccc(Cl)cc2)CCS(=O)(=O)N1Cc1cn(Cc2ccc(Cl)cc2)nn1 (stereo not given)	7	1	-14	0	1	2	·	·
CC(C)(C)OC(=O)NCc1ccc(CNC(=O)c2nc[nH]c2C(=O)NCc2ccccc2)cc1	21*	3	-20	0	3	8	3	0
NNC(=O)C(=O)/C=C1\NC2(CCCC2)Cc2ccccc21	6	-2	11	-1	-11	2	·	·
CC(C)CCNC(=O)C(c1ccc(O)cc1)N(Cc1cccs1)C(=O)C1COc2ccccc2O1 (stereo not given)	22*	4	-30	0	6	8	6	2

Screening results deposited in PubChem BioAssay by The Scripps Research Institute Molecular Screening Center.
